Assay outcomes deposited in PubChem by National Center for Advancing Translational Sciences (NCATS).
HEK cytotox: HEK 293 cell cytotoxicity; Potency, µM (top dose mostly 115 µM), for the others: at the highest dose activity change, negative = cytotoxicity, actives largely listed as inhibitors; HEK 293 viability, ATP luminescence (CellTiter-Glo), 48-72 h; AID 1345083; 94,000 compounds, 6.6% hits; note: % is set by controls: 0 for no effect and ±100 for the full control effect; nearly all actives have a fitted effect of over 60% in size
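ATP-coupled CellTiter-Glo luminescence served as viability read-out, recorded 10 min after reagent addition at room temperature. HEK 293 cells, 250 cells/well, had been incubated with pintool-transferred compound for 48 or 72 hr at 37 degree Celsius.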
NPR1 antag: blocks ANP-stimulated signaling of human Npr1 receptor. HEK293 hNpr1 GloSensor cGMP, ANP-stimulated luminescence. Potency, µM (doses to about 46.3 µM), for inactives: at the highest dose activity change, negative = inhibition, actives largely listed as inhibitors. 76,000 compounds, 1.6% hits; calls by dose curve; note: % is set by controls: 0 for no effect and ±100 for the full control effect; nearly all actives have a fitted effect of over 60% in size
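HEK293 cells stably expressing human Npr1 and cGMP GloSensor pGS-40F, loaded 2 h with 2% GloSensor reagent, given compound 30 min at room temperature. Luminescence read before and 20 min after 0.1 nM hNppA.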
GPT2 inhibitor: GPT2 alanine aminotransferase inhibition; Recombinant GPT2, coupled pyruvate oxidase/HRP Amplex Red fluorescence; Potency, µM (highest dose often 57.7 µM), inactives show at the highest dose activity change, negative = inhibition, actives largely listed as inhibitors; 100,000 compounds, 0.25% hits; AID 1671188; note: % is set by controls: 0 for no effect and ±100 for the full control effect; nearly all actives have a fitted effect of over 60% in size
Target sequence (Q8TD30 whole entry, looked up): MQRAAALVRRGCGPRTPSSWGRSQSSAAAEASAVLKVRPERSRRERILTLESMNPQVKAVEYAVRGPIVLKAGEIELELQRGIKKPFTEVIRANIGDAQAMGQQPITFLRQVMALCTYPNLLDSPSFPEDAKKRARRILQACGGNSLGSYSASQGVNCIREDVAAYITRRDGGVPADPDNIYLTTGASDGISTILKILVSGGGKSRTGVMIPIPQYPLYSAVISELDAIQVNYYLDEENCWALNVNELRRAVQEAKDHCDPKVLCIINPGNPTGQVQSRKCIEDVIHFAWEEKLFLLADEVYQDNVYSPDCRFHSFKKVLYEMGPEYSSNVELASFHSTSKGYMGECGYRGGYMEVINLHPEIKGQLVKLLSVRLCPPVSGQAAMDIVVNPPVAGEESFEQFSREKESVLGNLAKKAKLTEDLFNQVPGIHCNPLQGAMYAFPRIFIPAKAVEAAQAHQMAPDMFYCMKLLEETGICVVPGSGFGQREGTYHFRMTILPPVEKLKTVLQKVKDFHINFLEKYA
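Fluorescence read-out: pyruvate from GPT2 turnover coupled to pyruvate oxidase, HRP and Amplex Red (0.2mM ThPP, 0.2U/mL PO and HRP, 50uM Amplex final). Substrates 250uM a-KG, 2mM L-alanine; enzyme 10ng/uL; 30 min RT.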
NIH3T3 tox: kills NIH 3T3 cells; NIH 3T3 viability, CellTiter-Glo ATP luminescence, 48-72 h; Potency, µM (titrated, usually from 96.7 µM), for the others: at the top dose activity change, negative = cytotoxicity, hits mostly inhibitors; 94,000 compounds, 4.3% hits; note: % is set by controls: 0 for no effect and ±100 for the full control effect; nearly all actives have a fitted effect of over 55% in size
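First NIH 3T3 cells are plated at 400 cells/well; next compound is pinned in; then plates incubate 48 or 72 hr at 37 °C; finally CellTiter-Glo is added and luminescence read after 10 min.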
Luciferase inh: inhibitors of firefly (Photinus pyralis) luciferase | P08659 | purified P. pyralis luciferase, luminescence, biochemical | Potency, µM (titrated, usually from 115 µM), usual class: inhibitors | 76,000 compounds, 2.5% hits; note: % is set by controls: 0 for no effect and ±100 for the full control effect; nearly all actives have a fitted effect of over 65% in size
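Purified P. pyralis luciferase (10nM final) in 50mM Tris acetate pH 7.5, 10mM Mg acetate, 0.01% Tween-20, 0.05% BSA with 10uM D-luciferin and 10uM ATP. Compounds titrated qHTS. Luminescence imaged on CCD.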
NPR1 antag cnf: hNpr1 antagonism, confirmation assay. HEK293 hNpr1 cGMP GloSensor luminescence, ANP-stimulated. shares compounds with NPR1 antag. Potency, µM (highest dose often 57.6 µM), inactives show top-dose activity change, negative = inhibition, actives largely listed as inhibitors. 1,400 compounds, 76% hits; calls by dose curve; note: nearly all actives have a fitted effect of over 70% in size
NPR2 antag: hNpr2 antagonism, selectivity versus Npr1; shares compounds with NPR1 antag; HEK293 hNpr2 GloSensor cGMP luminescence, CNP-stimulated; Potency, µM (top dose mostly 57.6 µM), inactives show top-dose activity change, negative = inhibition, actives largely listed as inhibitors; 1,400 compounds, 67% hits; AID 1347046; calls by dose curve; note: nearly all actives have a fitted effect of over 70% in size
FLuc inh counter: inhibits firefly luciferase, false Npr1 antagonist flag | shares compounds with NPR1 antag | purified FLuc enzyme, luminescence, Km substrate | Potency, µM (doses to about 57.6 µM), for inactives: at the highest dose activity change, negative = inhibition, usual class: inhibitors | 1,400 compounds, 0.7% hits; note: 0% is about no effect
GloSensor cGMP: reduces cGMP signal in GloSensor control cells; shares compounds with NPR1 antag; HEK293 GloSensor cGMP, SNP-stimulated, luminescence; Potency, µM (series often up to 57.6 µM), without a hit: top-dose activity change, negative = inhibition, hits mostly inhibitors; 1,400 compounds, 69% hits; AID 1347051; calls by dose curve; note: % is set by controls: 0 for no effect and ±100 for the full control effect; nearly all actives have a fitted effect of over 70% in size
An asterisk follows results filed as active; i = inactive; ? = inconclusive; / = no result given; [ ] = dose if it differs, or a comment. The list is not random: actives were taken first. Their share in the collection is about 10%. Unless noted, calls come from the whole dose curve; as a rule, active = well fitted curve in the direction sought with a large enough effect; inconclusive = small, poorly fitted or top-dose-only effect, or another doubt; inactive = no such curve, though single readings can be large; an effect the other way counts as inactive or inconclusive. Potency is the fitted concentration of half-maximal effect.

SMILES | HEK cytotox | NPR1 antag | GPT2 inhibitor | NIH3T3 tox | Luciferase inh | NPR1 antag cnf | NPR2 antag | FLuc inh counter | GloSensor cGMP
COc1cccc(-c2noc(CC3CCN(C(=O)c4ccc(C)cc4C)CC3)n2)c1 | 35.5µM* | 11.2µM* | i | ? | i | 10.9µM* | 10.9µM* | 0.2% | 9.68µM*
NC(=O)c1ccccc1OC[C@@H]1CCCN2CCCC[C@H]12 | -1.5% | 5.8% | i | 4.0% | i | / | / | / | /
O=C(CCn1cncn1)N1CCC2(CCC(=O)N(CCc3ccncc3)C2)CC1 | -9.6% | -1.0% | -0.8% | -12.1% | i | / | / | / | /
CCOc1ccccc1OCCN(C)C(=O)c1cccnc1SC | ? | -0.8% | -3.5% | ? | i | / | / | / | /
COc1cc(NC(=O)Cn2c(N3CCC(C)CC3)nc(C)cc2=O)cc(OC)c1 | ? | 6.31µM* | -11.4% | ? | i | 9.68µM* | 12.2µM* | 2.6% | 6.85µM*
Cc1ccc(NC(=O)O[C@@H]2CC[C@]3(C)[C@H](CC[C@H]4OC(=O)C[C@H]43)[C@]2(C)CO)cc1 | -23.2%[172 µM] | ? | 1.0%[88.5 µM] | -13.1%[138 µM] | i | ? | ? | -5.3%[86.2 µM] | 39.6µM*
CCOc1ccccc1C1NC(=O)N(CC(=O)Nc2cccc(C(C)C)c2)C2=C1C(=O)OC2 (centres undefined) | ? | ? | i | ? | i | ? | ? | -0.7% | ?
CCCc1noc(-c2cccn3c(CNC(=O)C4CCC4)nnc23)n1 | i | 5.2% | i | i | i | / | / | / | /
COCC(=O)NC1CCN(c2ccc3nnc(C)n3n2)CC1 | -13.1%[172 µM] | / | / | -24.7%[138 µM] | / | / | / | / | /
O=C([C@H]1CCC[C@@H](O)C1)N1CCN(Cc2ccc(C(F)(F)F)cc2)CC1 | ? | -0.7% | -16.6% | -33.2% | i | / | / | / | /
COc1ccc(-c2noc(CC3CCN(C(=O)c4ccc(OC)nc4)CC3)n2)cc1 | ? | 7.08µM* | 2.6% | ? | i | 5.44µM* | 6.11µM* | 0.7% | 5.44µM*
O=C(Nc1ccc2cn[nH]c2c1)c1ccc2c(c1)OCCN(c1ccccc1)C2 | 44.7µM* | ? | -9.2%[88.5 µM] | 39.8µM* | i | 35.3µM* | ? | -18.4%[86.2 µM] | 35.3µM*
CN1[C@@H](c2ccc(Cl)cc2)[C@@H](C(=O)NCCc2cnc[nH]2)C[C@@]1(C)C(=O)O | 1.2% | 2.3% | 0.5% | i | i | / | / | / | /
CCN1CCC(CC(=O)N2CCC3(CC2)NCCc2c3[nH]c3ccccc23)CC1 | ? | -3.7% | i | ? | i | / | / | / | /
COc1ccc(CCNC(=O)c2c(C)noc2-c2ccco2)cc1OC | i | -0.2% | -1.1% | -6.6% | i | / | / | / | /
COCCN1Cc2ccc(Nc3ccc(OC)cc3)nc2C(C)(C(=O)NC(C)C)C1 (centres undefined) | ? | 6.3%[70.6 µM] | i | ? | i | / | / | / | /
O=[S+]1([O-])NC2(CCN(Cc3ccc(OC(F)(F)F)cc3)C2)CNc2ccccc21 (centres undefined) | 50.1µM* | ? | i | ? | i | 9.68µM* | 12.2µM* | 0.3% | 10.9µM*
CCc1noc(CC2CCOC3(CCN(S(=O)(=O)c4ccc(F)c(F)c4)CC3)C2)n1 (centres undefined) | 79.4µM* | 10µM* | -1.6% | ? | i | 21.7µM* | ? | -0.7% | ?
COC(=O)c1cccc(C(=O)N2CCC(Cc3nc(-c4ccc(OC)cc4)no3)CC2)c1 | 56.2µM* | 6.31µM* | i | ? | i | 6.85µM* | 8.62µM* | -7.4% | 5.44µM*
Cc1ccc(OCC(=O)N2CCCC(c3nn(C)c(=O)n3C(C)C)C2)cc1 (centres undefined) | ? | 14.1µM* | -11.0% | -27.6% | i | 24.3µM* | ? | 2.0% | 24.3µM*
COc1ccccc1C(=O)N1CC(Oc2ccc(-c3nc(-c4ccccc4)no3)cc2)C1 | ? | 11.2µM* | i | ? | i | 24.3µM* | 24.3µM* | -25.2% | 21.7µM*
CC1=C[C@@H](CN2CCOCC2)[C@H](C(C)C)C[C@H]1Cc1nnc(-c2ccncc2)o1 | ? | ? | 2.3%[88.5 µM] | ? | i | ? | -27.0%[86.2 µM] | 2.5%[86.2 µM] | -16.2%[86.2 µM]
CNc1nccc(N2CCC(CC(=O)N3CCN(c4ccccc4C)CC3)CC2)n1 | 28.2µM* | ? | -3.4% | 44.7µM* | i | ? | ? | 7.1% | ?
Cc1ccc(NC(=O)CN2C(=O)NC(c3ccc(Cl)cc3)C3=C2COC3=O)c(Cl)c1 (centres undefined) | 44.7µM* | ? | -0.1% | ? | i | ? | -27.9% | 3.6% | -19.7%
Cc1nn2c(c1-c1ccnn1C(C)C)N(Cc1ccc(C(=O)O)s1)CCC2 | ? | 15.8µM* | -15.5%[88.5 µM] | 12.6µM* | i | 11.1µM* | 11.1µM* | -0.2%[86.2 µM] | 14µM*
Cc1nn2c(c1-c1ccccc1-c1ccccc1)N(Cc1cccc(O)c1)CCC2 | ? | 2.24µM* | -7.0%[88.5 µM] | ? | i | 3.14µM* | 4.98µM* | -1.4%[86.2 µM] | 3.53µM*
Cc1cc(OCCN2CCOCC2)c(C)c2c1CC[C@@H]([C@H](C)C(=O)N1CCCCC1)C2 | 20µM* | 17.8µM* | -19.4%[88.5 µM] | ? | i | 39.6µM* | 35.3µM* | 1.6%[86.2 µM] | ?
O=C(O)c1cnc(N2CCCCC2)nc1-c1ccncc1 | -2.2% | 4.7% | i | ? | i | / | / | / | /
O=C(Nc1cccc(F)c1)c1cnc(-c2ccc(F)cc2)nc1-c1ccncc1 | 44.7µM* | ? | i | ? | i | ? | ? | 14.8% | ?
